# Compound activity deposited in PubChem by National Center for Advancing Translational Sciences (NCATS).
# Shown is part of a subset that was picked to be rich in hits.
# TDP1 cell noCPT: qHTS for Inhibitors of human tyrosyl-DNA phosphodiesterase 1 (TDP1): qHTS in cells in absence of CPT; DT40 Tdp1-/- hTDP1 cells, no CPT, ATP luminescence, 48 h; Potency, µM (series often up to 46.2 µM), hits mostly inhibitors; 420,000 tested, 15% active; AID 686978, 2013; also: nearly all actives have a fitted effect of over 55% in size
#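 Growth of hTDP1-complemented DT40 Tdp1-knockout cells is measured by ATP luminescence after at least 48 hr compound exposure at 37 °C, with DMSO substituting for the 20 nM CPT used in the parallel screen.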
# HT1080 IDH1KD tx: HT-1080 IDH1 knockdown cell toxicity (counter line) | HT-1080 IDH1 knockdown viability, ATP luminescence, 48 h | Potency, µM (titrated, usually from 46.1 µM), actives largely listed as cytotoxic | 360,000 tested, 2% active | AID 686971
#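 Luminescent ATP read-out (CellTiter-Glo, 10 min at room temperature) after 48 h compound exposure at 37 °C gave viability of IDH1-knockdown HT-1080 cells. Activity was normalised to DMSO and cell-free wells, then fitted as concentration-response curves.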
# 12-LOX inh: blocks human arachidonate 12S-lipoxygenase; Potency, µM (series often up to 108 µM), actives largely listed as inhibitors; P18054; purified 12hLO, xylenol orange hydroperoxide absorbance; AID 1671190; 580,000 tested, 1.1% active
#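 Purified human 12hLO (150 nM final) in 25 mM Hepes, 0.01% Triton X-100, pH 7.0 was preincubated 15 min at room temperature with compound. Then 40 uM arachidonic acid was added, 30 min. Hydroperoxide was read by Fe-XO absorbance ratio 573/405 nm.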
# DT40 TDP1 CPT: growth inhibition of DT40 Tdp1-/-;hTDP1 cells with camptothecin (screen for TDP1 inhibitors); 420,000 tested, 12% active; chicken DT40 Tdp1-/-;hTDP1 cells + 20 nM CPT, ATP luminescence, 48 h; Potency, µM (titrated, usually from 46.2 µM), actives largely listed as inhibitors; also: nearly all actives have a fitted effect of over 55% in size
#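 Cell growth measured by CellTiter-Glo luminescence after a minimum 48 h, 37 C compound exposure with 20 nM CPT in Tdp1-knockout DT40 cells stably expressing hTDP1, seeded 400/well; qHTS titration format.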
# IL-1B inflam inh: inflammasome signaling inhibition, IL-1 beta readout. THP-1 LPS/ATP IL-1B secretion, AlphaLISA, 16 h; active compounds read low. activity change, % at 57.5 µM. 360,000 tested, 4.7% active; in the data active = activity change below about -50%; inconclusive = mostly about -30% to -49%
#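 THP-1 cells pretreated 1 hr with compounds (up to 57.5 uM final), then stimulated with LPS (250 ng/mL final) plus ATP (1.25 mM final); secreted IL-1B measured by AlphaLISA after 16 hr, decreased signal indicating inhibition.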
# HT1080-NT tox: kills 2HG-producing HT-1080-NT fibrosarcoma cells. 360,000 tested, 1.6% active. AID 686970. Potency, µM (doses to about 46.1 µM), most hits filed as cytotoxic. HT-1080-NT fibrosarcoma viability, CellTiter-Glo ATP luminescence, 48 h;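 also: NT is the 2HG producing partner of a matched IDH1 knockdown line; nearly all actives have a fitted effect of over 55% in size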
#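 Compounds were tested in concentration-response format on HT-1080-NT cells for 48 hours at 37 degrees C. Cell viability came from CellTiter-Glo luminescence; curves were classified by r2, response magnitude and activity.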
# A number is an active result; i = inactive; ? = inconclusive; nt = no result given; [ ] = remark or other dose. Unless noted, calls follow the shape of the dose curve; as a rule, active = well fitted curve in the direction sought with a large enough effect; inconclusive = small, poorly fitted or top-dose-only effect, or another doubt; inactive = no such curve, though single readings can be large; an effect the other way counts as inactive or inconclusive.
SMILES,TDP1 cell noCPT,HT1080 IDH1KD tx,12-LOX inh,DT40 TDP1 CPT,IL-1B inflam inh,HT1080-NT tox
O=C(c1ccc2c(c1)N(Cc1ccc(F)cc1)C(=O)c1ccccc1S2(=O)=O)N1CCC(Cc2ccccc2)CC1,5.2µM,nt,i,5.8µM,nt,nt
O=C(CSc1n[nH]c(-c2ccccc2Cl)n1)NCCc1ccccc1,21µM,nt,i,9.2µM,nt,nt
Cn1nc(CC(=O)OCC(=O)NC(C)(C)C)c2ccccc2c1=O,nt,nt,i,nt,nt,nt
CCOC(=O)c1c(S(=O)(=O)Nc2cc(Cl)ccc2OC)c(C)n(C)c1C,nt,nt,i,nt,nt,nt
COc1ccc(NC(=O)C(=O)N2N=C(C(C)C)CC2(O)C(F)(F)F)cc1 (stereo unspecified),5.01µM,8.91µM,i,5.8µM,i,?
CC(C)(C)c1nc2c3cnn(-c4ccc(Cl)cc4)c3ncn2n1,nt,nt,i,nt,nt,nt
Cc1ccc(S(=O)(=O)N(C)C[C@@H]2OCCCC[C@@H](C)Oc3ccc(NS(=O)(=O)c4c(C)noc4C)cc3C(=O)N([C@H](C)CO)C[C@@H]2C)cc1,12µM,i,?,16µM,i,i
CCOC(=O)c1cnc2c(OC)cccc2c1Oc1ccccc1,i,i,?,i,i,i
Nc1c(Cl)cc(C2=NCCn3nc4cc([N+](=O)[O-])ccc4c32)cc1Cl,18µM,i,i,?,i,i
Cc1cnc(C(=O)Nc2ccccc2C(=O)NCCc2ccccc2)cn1,nt,nt,i,nt,nt,nt
Cc1cccc(N2CCN(C(=O)c3cc4c(=O)n(C)c5ccccc5c4s3)CC2)c1C,5.8µM,nt,i,?,nt,nt
CCc1nc(-c2c3n(c(=O)n(CC(=O)NCc4ccccc4Cl)c2=O)CCCC3)no1,nt,nt,i,nt,nt,nt
c1cncc(-c2nc3ccccn3c2Nc2ccc3c(c2)OCCO3)c1,11.6µM,i,i,?,i,i
CC(C)(C)NC(=O)C1CC1,nt,nt,i,nt,nt,nt
O=C(Nc1ccncc1)c1ccc(NS(=O)(=O)c2cccc(F)c2)cc1,20.6µM,i,i,?,i,i
CCOC(=O)N1CCN(S(=O)(=O)c2ccc(Br)s2)CC1,13µM,i[9.24 µM],i,?,i,i
O=C(/C=C/c1ccc(Cl)cc1)N1CCN(c2ccccn2)CC1,?,i,i,i,i,i
COc1ccc(OC)c(S(=O)(=O)NCCOC23CC4CC(CC(C4)C2)C3)c1,7.3µM,i,i,18µM,i,i
COc1cccc(CN2CCN(Cc3ccccc3C(F)(F)F)CC2)c1,?,i,i,i,i,i
CCOc1ccc(-n2nnc3c(=O)n(CC(=O)NCc4ccco4)cnc32)cc1,i,i,i,i,i,i
CCOC(=O)c1c(NC(=O)CSc2cn(CCNC(=O)c3ccccc3OC)c3ccccc23)sc2c1CCC2,?,nt,i,?,nt,nt
COc1ccc(Cc2c(-c3ccco3)nc3ccc(Br)cn23)c(C)c1,?,20.6µM,?,20.6µM,i,?
CCOCC(O)CNc1ccccc1 (stereo unspecified),i,i,i,i,i,i
N[C@H](C(=O)O)c1ccc(C(=O)O)cc1,i,nt,i,i,nt,nt
C=CC(COCc1ccccc1)N(Cc1ccc(OC)cc1)S(=O)(=O)c1ccccc1Br (stereo unspecified),?,i,i,?,i,i
Cc1ccccc1OCC(=O)Nc1nnc(-c2ccncc2)s1,i,i,?,i,i,i
CCCCNC(=O)c1nc(C2CCN(S(=O)(=O)c3c(F)cccc3F)CC2)oc1-c1ccccc1,18.4µM,i,i,9.2µM,i,i
